# PMC7862700, “An all-to-all approach to the identification of sequence-specific readers for epigenetic DNA modifications on cytosine”
# Key:
# Experiment in all cases: DAPPL (digital affinity profiling via proximity ligation, sequencing); 10 mM Tris-HCl pH 7.5, 50 mM NaCl, 1 mM DTT, 4% glycerol, room temperature, 30 min; GST-TFs on glutathione beads, 16-mer random dsDNA library, 0.1% formaldehyde crosslink after washing; high values mean tight binding
# [1] = target: T1, FEV (Homo sapiens, UniProt Q99581 1-238); conditions: protein: recombinant; tags: N-terminal GST; dsDNA, one strand shown
# T1 sequence: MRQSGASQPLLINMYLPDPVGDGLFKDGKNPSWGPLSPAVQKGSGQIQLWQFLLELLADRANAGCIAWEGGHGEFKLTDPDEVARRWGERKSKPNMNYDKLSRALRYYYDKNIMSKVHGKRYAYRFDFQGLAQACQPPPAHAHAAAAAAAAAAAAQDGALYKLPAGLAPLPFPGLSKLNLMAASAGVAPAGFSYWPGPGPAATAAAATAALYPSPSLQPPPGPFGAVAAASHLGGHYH
# Outline: (§1)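 Binding signal is each hexamer's read frequency for a factor divided by its frequency in the tag-only sample. The factors were GST-fused human transcription factors from yeast, captured on glutathione beads, DNA-barcoded and pooled with that sample. Pools were incubated with 200 nmole of a random double-stranded 16-mer DNA library in Tris/NaCl/DTT/glycerol buffer at room temperature for 30 min, then washed, crosslinked with 0.1% formaldehyde, proximity-ligated with BsaI/T4 ligase (1 h, 37 °C), PCR-amplified and sequenced on an Illumina NextSeq500.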
# [2] = target: ETV5 (Homo sapiens, UniProt P41161 1-510); conditions: protein: recombinant; tags: N-terminal GST; dsDNA, one strand shown
# ETV5, sequence (P41161 whole entry): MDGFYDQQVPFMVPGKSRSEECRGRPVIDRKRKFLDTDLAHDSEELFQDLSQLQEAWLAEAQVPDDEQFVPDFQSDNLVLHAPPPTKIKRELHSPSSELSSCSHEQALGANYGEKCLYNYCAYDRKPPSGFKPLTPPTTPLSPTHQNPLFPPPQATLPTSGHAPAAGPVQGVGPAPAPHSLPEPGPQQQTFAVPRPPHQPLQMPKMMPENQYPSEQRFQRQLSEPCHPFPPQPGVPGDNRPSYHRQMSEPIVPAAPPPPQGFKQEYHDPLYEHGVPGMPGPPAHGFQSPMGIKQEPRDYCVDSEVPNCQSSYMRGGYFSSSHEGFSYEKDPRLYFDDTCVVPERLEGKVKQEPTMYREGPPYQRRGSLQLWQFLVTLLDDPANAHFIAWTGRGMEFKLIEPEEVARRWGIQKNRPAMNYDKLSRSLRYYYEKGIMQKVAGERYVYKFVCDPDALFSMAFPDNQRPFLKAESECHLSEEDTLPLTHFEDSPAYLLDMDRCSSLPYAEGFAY
# Outline: as §1
# [3] = target: HSF1 (Homo sapiens, UniProt Q00613 1-529); conditions: protein: recombinant; tags: N-terminal GST; chain copies: 3; dsDNA, one strand shown
# HSF1, sequence (Q00613 whole entry): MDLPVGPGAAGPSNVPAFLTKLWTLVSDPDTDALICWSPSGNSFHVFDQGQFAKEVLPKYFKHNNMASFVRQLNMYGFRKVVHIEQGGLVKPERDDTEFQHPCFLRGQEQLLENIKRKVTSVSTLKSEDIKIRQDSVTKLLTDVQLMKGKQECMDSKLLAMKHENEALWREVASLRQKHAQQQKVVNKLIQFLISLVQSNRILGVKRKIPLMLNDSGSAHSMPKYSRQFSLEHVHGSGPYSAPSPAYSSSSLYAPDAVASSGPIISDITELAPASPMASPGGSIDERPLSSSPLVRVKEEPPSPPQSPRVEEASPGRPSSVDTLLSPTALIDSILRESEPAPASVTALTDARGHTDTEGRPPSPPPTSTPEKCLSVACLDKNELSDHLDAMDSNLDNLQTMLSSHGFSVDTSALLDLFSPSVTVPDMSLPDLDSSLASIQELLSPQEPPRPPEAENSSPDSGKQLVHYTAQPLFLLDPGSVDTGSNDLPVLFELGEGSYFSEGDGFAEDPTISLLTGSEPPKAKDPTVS
# Outline: as §1
# [4] = target: T2, SPIC (Homo sapiens, UniProt Q8N5J4 1-248); conditions: protein: recombinant; tags: N-terminal GST; dsDNA, one strand shown
# T2 sequence: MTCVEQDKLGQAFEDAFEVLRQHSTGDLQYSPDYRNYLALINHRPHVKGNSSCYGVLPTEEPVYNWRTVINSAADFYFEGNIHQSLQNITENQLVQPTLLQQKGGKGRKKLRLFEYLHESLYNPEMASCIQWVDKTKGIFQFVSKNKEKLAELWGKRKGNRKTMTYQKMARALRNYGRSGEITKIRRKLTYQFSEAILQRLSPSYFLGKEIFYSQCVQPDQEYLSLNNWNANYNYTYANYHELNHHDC
# Outline: as §1
# [5] = target: ELF4 (Homo sapiens, UniProt Q99607 1-663); conditions: protein: recombinant; tags: N-terminal GST; dsDNA, one strand shown
# ELF4, sequence (Q99607 whole entry): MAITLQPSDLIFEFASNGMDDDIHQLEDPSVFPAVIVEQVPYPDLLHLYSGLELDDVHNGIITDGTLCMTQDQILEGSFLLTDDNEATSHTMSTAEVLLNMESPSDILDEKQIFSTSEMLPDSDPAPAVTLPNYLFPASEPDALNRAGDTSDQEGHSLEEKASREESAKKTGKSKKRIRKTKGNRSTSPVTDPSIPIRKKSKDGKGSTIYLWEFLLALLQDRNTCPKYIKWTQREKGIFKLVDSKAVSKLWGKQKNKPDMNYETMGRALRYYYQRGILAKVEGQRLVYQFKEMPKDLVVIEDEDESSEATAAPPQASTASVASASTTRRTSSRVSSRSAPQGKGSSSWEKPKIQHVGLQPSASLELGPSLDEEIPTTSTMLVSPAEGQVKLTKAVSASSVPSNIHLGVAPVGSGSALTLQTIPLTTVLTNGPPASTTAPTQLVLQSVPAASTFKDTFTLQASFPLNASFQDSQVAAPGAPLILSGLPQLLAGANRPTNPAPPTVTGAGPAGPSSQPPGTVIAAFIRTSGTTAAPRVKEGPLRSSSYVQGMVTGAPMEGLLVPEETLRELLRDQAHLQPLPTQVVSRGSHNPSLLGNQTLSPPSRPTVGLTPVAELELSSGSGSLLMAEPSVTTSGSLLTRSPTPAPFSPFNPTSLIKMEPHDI
# Outline: as §1
# [6] = target: T3, ELK4 (Homo sapiens, UniProt P28324-2 1-405); conditions: protein: recombinant; tags: N-terminal GST; dsDNA, one strand shown
# T3 sequence: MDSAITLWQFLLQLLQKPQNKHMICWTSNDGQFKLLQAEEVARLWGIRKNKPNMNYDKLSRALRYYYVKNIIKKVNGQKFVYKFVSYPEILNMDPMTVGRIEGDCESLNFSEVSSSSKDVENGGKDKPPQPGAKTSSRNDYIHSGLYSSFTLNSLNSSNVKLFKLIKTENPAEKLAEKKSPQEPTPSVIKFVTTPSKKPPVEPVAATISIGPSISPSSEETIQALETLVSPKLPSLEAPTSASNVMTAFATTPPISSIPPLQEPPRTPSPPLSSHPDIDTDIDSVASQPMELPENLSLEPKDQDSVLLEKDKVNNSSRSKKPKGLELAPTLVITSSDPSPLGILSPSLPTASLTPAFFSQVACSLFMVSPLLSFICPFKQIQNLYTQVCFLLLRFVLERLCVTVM
# Outline: as §1
# [7] = target: T4, ETV2 (Homo sapiens, UniProt O00321 1-342); conditions: protein: recombinant; tags: N-terminal GST; dsDNA, one strand shown
# T4 sequence: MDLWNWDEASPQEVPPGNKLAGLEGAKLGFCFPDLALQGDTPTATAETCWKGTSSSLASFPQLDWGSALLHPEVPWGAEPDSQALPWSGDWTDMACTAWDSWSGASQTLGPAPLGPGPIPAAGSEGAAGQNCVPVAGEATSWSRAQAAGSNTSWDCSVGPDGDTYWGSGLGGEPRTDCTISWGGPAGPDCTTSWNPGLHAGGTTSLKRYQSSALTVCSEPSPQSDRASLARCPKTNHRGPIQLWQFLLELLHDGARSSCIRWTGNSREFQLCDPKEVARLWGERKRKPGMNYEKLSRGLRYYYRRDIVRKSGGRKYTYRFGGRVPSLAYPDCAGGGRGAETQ
# Outline: as §1
# [8] = target: T5, ELF3 (Homo sapiens, UniProt P78545 1-371); conditions: protein: recombinant; tags: N-terminal GST; dsDNA, one strand shown
# T5 sequence: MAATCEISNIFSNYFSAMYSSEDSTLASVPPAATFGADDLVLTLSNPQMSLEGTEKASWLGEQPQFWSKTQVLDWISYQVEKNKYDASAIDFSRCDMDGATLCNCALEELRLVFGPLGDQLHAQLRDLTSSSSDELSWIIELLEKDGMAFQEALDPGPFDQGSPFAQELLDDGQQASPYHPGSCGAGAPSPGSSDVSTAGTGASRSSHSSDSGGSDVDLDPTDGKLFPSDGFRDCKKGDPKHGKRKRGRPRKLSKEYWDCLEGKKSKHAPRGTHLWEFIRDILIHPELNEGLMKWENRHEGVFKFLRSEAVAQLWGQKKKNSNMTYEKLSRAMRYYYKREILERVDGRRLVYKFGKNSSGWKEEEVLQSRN
# Outline: as §1
# [9] = target: CRX (Homo sapiens, UniProt O43186 1-299); conditions: protein: recombinant; tags: N-terminal GST; dsDNA, one strand shown
# CRX, sequence (O43186 whole entry): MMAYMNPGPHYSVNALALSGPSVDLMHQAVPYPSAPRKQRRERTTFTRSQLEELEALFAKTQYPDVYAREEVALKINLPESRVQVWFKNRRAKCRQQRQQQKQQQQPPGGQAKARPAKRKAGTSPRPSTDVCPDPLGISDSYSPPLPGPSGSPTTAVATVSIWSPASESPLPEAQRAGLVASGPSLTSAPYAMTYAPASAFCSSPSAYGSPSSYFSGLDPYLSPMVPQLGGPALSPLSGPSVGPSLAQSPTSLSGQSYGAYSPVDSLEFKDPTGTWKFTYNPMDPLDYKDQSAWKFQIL
# Outline: as §1
sequence,measurement,setting,value
CCACTA,binding signal,[1],"1.08 fold enrichment (6-mer frequency, TF over GST control)"
same,binding signal,[2],"1.12 fold enrichment (6-mer frequency, TF over GST control)"
same,binding signal,[3],"1.08 fold enrichment (6-mer frequency, TF over GST control)"
same,binding signal,[4],"1.11 fold enrichment (6-mer frequency, TF over GST control)"
same,binding signal,[5],"1.11 fold enrichment (6-mer frequency, TF over GST control)"
same,binding signal,[6],"1.06 fold enrichment (6-mer frequency, TF over GST control)"
same,binding signal,[7],"1.14 fold enrichment (6-mer frequency, TF over GST control)"
same,binding signal,[8],"1.1 fold enrichment (6-mer frequency, TF over GST control)"
same,binding signal,[9],"1.12 fold enrichment (6-mer frequency, TF over GST control)"
